Bioassay records deposited in PubChem by several laboratories.
In the library only some 3.9% were active in any assay of this set; here they are far more common.
BoNT-A LC inh2 = inhibitors of Botulinum neurotoxin A light chain protease. inhibition, % at 10 µM. multiplex microsphere protease substrate cleavage, flow cytometry. actives 0.17% (n = 360,000); also: plate controls were buffer without enzyme for full effect and enzyme alone for no effect
CCHF vOTU inh = blocks the CCHF virus ovarian tumor domain protease; AID 651958; CCHFV vOTU protease, Pep-AMC fluorescence; actives 0.55% (n = 370,000); inhibition, % at 11.5 µM; in the data active = inhibition above about 30%; also: 0% = vehicle wells with enzyme and 100% = no enzyme wells
Anthrax LF inh2 = blocks Bacillus anthracis lethal factor protease | P15917 | multiplex microsphere protease cleavage assay, LF | inhibition, % at 10 µM | actives 0.12% (n = 360,000); also: plate controls were buffer without enzyme for full effect and enzyme alone for no effect
Target sequence (P15917 whole entry, looked up): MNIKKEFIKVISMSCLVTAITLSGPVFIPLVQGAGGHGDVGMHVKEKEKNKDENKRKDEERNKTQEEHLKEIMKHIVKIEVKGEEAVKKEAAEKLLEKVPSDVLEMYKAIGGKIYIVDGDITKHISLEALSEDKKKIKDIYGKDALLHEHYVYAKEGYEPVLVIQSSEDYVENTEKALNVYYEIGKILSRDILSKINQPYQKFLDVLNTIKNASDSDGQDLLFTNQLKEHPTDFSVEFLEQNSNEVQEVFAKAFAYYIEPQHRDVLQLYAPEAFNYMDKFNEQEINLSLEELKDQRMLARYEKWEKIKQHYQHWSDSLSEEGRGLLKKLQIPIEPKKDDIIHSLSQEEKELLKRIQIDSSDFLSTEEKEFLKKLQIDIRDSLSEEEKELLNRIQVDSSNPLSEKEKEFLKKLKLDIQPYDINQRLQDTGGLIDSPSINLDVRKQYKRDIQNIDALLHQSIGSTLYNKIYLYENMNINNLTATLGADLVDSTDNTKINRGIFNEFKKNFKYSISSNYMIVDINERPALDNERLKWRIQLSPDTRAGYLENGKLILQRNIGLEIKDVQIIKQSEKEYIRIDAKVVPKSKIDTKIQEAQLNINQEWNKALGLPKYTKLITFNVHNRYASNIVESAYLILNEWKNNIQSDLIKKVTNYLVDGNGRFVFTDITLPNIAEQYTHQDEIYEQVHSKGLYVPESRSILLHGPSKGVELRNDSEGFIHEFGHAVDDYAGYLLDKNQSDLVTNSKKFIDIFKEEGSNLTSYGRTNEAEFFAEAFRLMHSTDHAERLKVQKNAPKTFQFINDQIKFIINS
3CLpro inhibitor = SARS-CoV 3CLpro protease inhibition; P0C6X7; recombinant SARS-CoV 3CLpro, quenched FRET peptide cleavage; inhibition, % at 6 µM; actives 0.14% (n = 290,000); AID 1706; in the data active = inhibition above about 12%
Bead autofluor = counter-screen for toxin protease inhibitors: compound fluorescence; compound autofluorescence counterscreen, microsphere flow cytometry; stronger effect = higher value; AID 624483; actives 3.1% (n = 360,000); fluorescence intensity (no concentration beside the values); in the data active = fluorescence intensity above about 16000; inconclusive = no clear call, values can overlap the other calls
BoNT-F LC inh = BoNT F light chain protease inhibition; Multiplex microsphere protease cleavage assay, flow cytometry; inhibition, % at 10 µM; actives 0.22% (n = 360,000); AID 588497; in the data active = inhibition above about 35%, passing the limit was not always enough; inconclusive = no clear call, values can overlap the other calls; also: plate controls were buffer without enzyme for full effect and enzyme alone for no effect
* marks the source's active call; other numbers are inactive results; ? = inconclusive; nt = no result shown. Rule as the data show it, unless noted: active = inhibition above about 30%; inconclusive = no clear call, values can overlap the other calls; inactive = below that.

SMILES | BoNT-A LC inh2 | CCHF vOTU inh | Anthrax LF inh2 | 3CLpro inhibitor | Bead autofluor | BoNT-F LC inh
CC(C)Oc1cccc(-c2cc(C(=O)N3CCN(c4ncccn4)CC3)c3ccccc3n2)c1 | ? | 8 | -3 | 1 | 23367* | -3
COc1cccc(-c2nnn(CC(=O)NC3CCCC3)n2)c1OC | -1 | 1 | -5 | 3 | 16511* | 0
Fc1ccc(CSc2ncnc3sc4c(c23)CCCC4)cc1 | 2 | 7 | -6 | 0 | 19865* | 1
Cc1ccccc1-c1nc2cc(NC(=O)C3CC3)ccc2o1 | 0 | -15 | 9 | 2 | 3204 | -5
CC(=O)N1CCCc2ccc(NS(=O)(=O)c3ccccc3)cc21 | 6 | 7 | 0 | nt | 4006 | 8
COC(=O)C1=C(C)N(C)C(C)=C(C(=O)OC)C1c1ccccc1C | 0 | 18 | 5 | 3 | 5349 | -6
CC(=O)Cc1nsc(NC(=O)c2ccccc2Cl)n1 | -1 | 0 | -4 | -1 | 3289 | -10
Cc1[nH]n(-c2ccccc2)c(=O)c1N=Nc1cccc([N+](=O)[O-])c1 | -2 | 10 | -8 | -1 | 4038 | 42*
O=C(Nc1cccc(F)c1)c1cccc(S(=O)(=O)N2CCOCC2)c1 | -2 | -8 | -6 | -3 | 24090* | -3
CCOC(=O)CSc1nc2cc(C(=O)N3CCC(C(N)=O)CC3)ccc2c(=O)n1-c1ccccc1 | 5 | nt | 2 | 3 | 21305* | 4
CCOC(=O)c1c(NC(=O)C(Sc2ccccc2)c2ccccc2)sc(C(N)=O)c1C (centres undefined) | -1 | 8 | 1 | 5 | 23438* | 0
CCS(=O)(=O)c1ccc(O)c(NC(=O)COc2ccccc2)c1 | 0 | 4 | -1 | -1 | 11012 | 2
CC(=O)Nc1ccc(S(=O)(=O)N2CCN(S(=O)(=O)c3ccc(NC(C)=O)cc3)CC2)cc1 | 0 | -8 | 7 | -4 | 3611 | 0
O=C(Cc1ccccc1)N1CCCC(c2nc(-c3cccs3)no2)C1 (centres undefined) | -4 | -14 | -1 | 5 | 23522* | -7
O=C(CSc1ccc2nnc(-c3cccc(F)c3)n2n1)NCC1CCCO1 (centres undefined) | 2 | -4 | -7 | 1 | 22186* | 3
CCOC(=O)c1c(-c2cccs2)csc1NC(=O)CC(C)C | 0 | 10 | 0 | -6 | 4044 | -9
Cc1cccc(CNC(=S)OC2CCC23CCC(c2ccccc2)CC3)c1 (centres undefined) | nt | 10 | nt | nt | nt | nt
CC(=O)C1(C(=O)NC2CCCC2)CC(c2ccccn2)=NO1 (centres undefined) | nt | -11 | nt | nt | nt | nt
CCOC(=O)[C@@]12CCC3=C1N(CCC3)C(=O)[C@H](CC(=O)N1CCSCC1)C2 | nt | -2 | nt | nt | nt | nt
Cn1cc(CNC(=O)C23CC4CC(CC(C4)C2)C3)cn1 | 3 | 2 | 8 | -2 | 3911 | 36*
CCN(C(=O)COC(=O)CCOc1ccccc1C)c1c(N)n(Cc2ccccc2)c(=O)[nH]c1=O | 0 | -13 | 5 | nt | 3925 | 4
Cc1cccc(-n2c(-c3csc(C(C)C)c3)n[nH]c2=S)c1 | 7 | 3 | -11 | 3 | 20031* | 9
COC(=O)[C@@H]1C[C@@]2(c3ccccc3)c3ccccc3N(S(=O)(=O)c3ccccc3)[C@H]2N1C(=O)CNC1CCCCC1 | nt | -1 | nt | nt | nt | nt
c1ccc(CCCN2CCN(CCOC(c3ccccc3)c3ccccc3)CC2)cc1 | 0 | 12 | -1 | nt | 5680 | 2
Cc1ccc(NC(=O)COC(=O)[C@@H]2CCCN2C(=O)c2cccs2)cc1S(=O)(=O)N(C)C | 0 | -4 | -6 | -4 | 4014 | -4
SMILES | BoNT-A LC inh2 | CCHF vOTU inh | Anthrax LF inh2 | 3CLpro inhibitor | Bead autofluor | BoNT-F LC inh
COc1ccc(NC(=O)CSc2nnc(-c3ccccc3C)n2N)cc1 | -2 | 0 | -1 | 0 | 22454* | -2
CCOC(=O)c1ccccc1NC(=O)CSc1nnc(COc2ccccc2C)n1C | ? | 14 | -1 | 2 | 17960* | 7
CC1CCCCC1NC(=O)NC(=O)COC(=O)c1ccc(OC(F)F)cc1 (centres undefined) | 0 | 10 | -6 | nt | 4303 | 2
O=C(Nc1cccnc1)C1(c2ccc(Cl)cc2)CCCC1 | ? | -8 | -11 | 7 | 16176* | 16
O=C(CCSCCc1ccccn1)Nc1ccc(Cl)cn1 | ? | -12 | 4 | 1 | 20129* | 1
CCN(CC)C(=O)c1ccc(NC(=O)Cn2nc(C)c3ccccc3c2=O)cc1 | ? | 0 | -4 | 0 | 22310* | 3
CCOC(=O)CSc1nc2ccccc2c(=O)n1-c1ccc(C(=O)NCCOC)cc1 | 0 | -9 | -4 | 2 | 21747* | -1
CNC(=O)C(C)NS(=O)(=O)c1ccc(F)cc1 (centres undefined) | -4 | 0 | -1 | -3 | 21451* | -5
